Measurements as given in ChEMBL document CHEMBL1961873, “Compounds: GSK PKIS; Assays: Nanosyn kinase panel” (2012).

Legend:
[1] = biological target: Rho-associated protein kinase 1 (Homo sapiens) (UniProt Q13464); details: at 1 µM;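 also: reported values are mean percent inhibition of ROCK1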
[2] = biological target: Rho-associated protein kinase 2 (Homo sapiens) (UniProt O75116); details: at 0.1 µM
[3] = biological target: Rho-associated protein kinase 2 (Homo sapiens) (UniProt O75116); details: at 1 µM
[4] = biological target: Ribosomal protein S6 kinase alpha-1 (Homo sapiens) (UniProt Q15418); details: at 0.1 µM
Chain of Ribosomal protein S6 kinase alpha-1 (Homo sapiens) (Q15418 whole entry): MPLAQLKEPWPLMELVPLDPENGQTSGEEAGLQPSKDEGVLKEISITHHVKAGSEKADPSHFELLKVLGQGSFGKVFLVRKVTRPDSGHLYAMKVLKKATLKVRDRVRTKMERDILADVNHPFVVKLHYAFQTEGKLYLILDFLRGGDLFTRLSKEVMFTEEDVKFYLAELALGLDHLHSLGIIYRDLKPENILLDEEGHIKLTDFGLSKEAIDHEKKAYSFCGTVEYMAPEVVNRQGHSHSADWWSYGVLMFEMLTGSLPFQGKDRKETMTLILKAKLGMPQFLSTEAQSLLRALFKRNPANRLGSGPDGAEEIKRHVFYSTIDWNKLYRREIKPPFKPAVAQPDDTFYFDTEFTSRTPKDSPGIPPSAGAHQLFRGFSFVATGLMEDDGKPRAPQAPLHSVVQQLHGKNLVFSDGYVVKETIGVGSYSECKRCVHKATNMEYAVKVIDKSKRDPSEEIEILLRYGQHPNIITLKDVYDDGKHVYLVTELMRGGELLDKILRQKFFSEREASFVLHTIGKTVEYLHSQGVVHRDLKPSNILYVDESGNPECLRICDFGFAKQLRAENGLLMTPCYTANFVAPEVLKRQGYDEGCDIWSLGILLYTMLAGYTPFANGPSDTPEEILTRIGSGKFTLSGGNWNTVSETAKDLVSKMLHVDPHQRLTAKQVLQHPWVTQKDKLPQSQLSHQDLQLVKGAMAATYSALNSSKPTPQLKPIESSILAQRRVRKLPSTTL

[5] = biological target: Ribosomal protein S6 kinase alpha-1 (Homo sapiens) (UniProt Q15418); details: at 1 µM
[6] = biological target: Ribosomal protein S6 kinase alpha-3 (Homo sapiens) (UniProt P51812); details: at 0.1 µM
[7] = biological target: Ribosomal protein S6 kinase alpha-3 (Homo sapiens) (UniProt P51812); details: at 1 µM
[8] = biological target: Ribosomal protein S6 kinase alpha-2 (Homo sapiens) (UniProt Q15349); details: at 0.1 µM
Chain of Ribosomal protein S6 kinase alpha-2 (Homo sapiens) (Q15349 whole entry): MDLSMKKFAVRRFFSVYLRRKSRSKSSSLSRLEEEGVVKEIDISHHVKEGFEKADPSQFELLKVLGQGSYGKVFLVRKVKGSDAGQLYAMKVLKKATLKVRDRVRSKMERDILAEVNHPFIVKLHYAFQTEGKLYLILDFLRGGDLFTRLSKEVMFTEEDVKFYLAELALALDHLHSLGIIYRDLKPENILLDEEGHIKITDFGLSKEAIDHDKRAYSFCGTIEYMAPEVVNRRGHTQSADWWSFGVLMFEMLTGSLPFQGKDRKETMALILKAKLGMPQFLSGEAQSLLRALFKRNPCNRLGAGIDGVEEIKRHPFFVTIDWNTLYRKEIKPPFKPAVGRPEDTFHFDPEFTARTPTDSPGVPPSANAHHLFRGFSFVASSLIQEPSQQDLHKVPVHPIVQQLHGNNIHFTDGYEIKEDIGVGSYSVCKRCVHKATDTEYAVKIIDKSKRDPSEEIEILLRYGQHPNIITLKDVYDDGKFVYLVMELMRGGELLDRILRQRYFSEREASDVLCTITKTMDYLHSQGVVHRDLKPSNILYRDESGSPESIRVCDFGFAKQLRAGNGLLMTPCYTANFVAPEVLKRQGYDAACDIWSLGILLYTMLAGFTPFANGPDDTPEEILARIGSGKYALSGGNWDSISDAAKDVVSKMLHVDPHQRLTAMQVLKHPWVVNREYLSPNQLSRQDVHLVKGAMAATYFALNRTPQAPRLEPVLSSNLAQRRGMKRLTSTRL

[9] = biological target: Ribosomal protein S6 kinase alpha-2 (Homo sapiens) (UniProt Q15349); details: at 1 µM
[10] = biological target: Ribosomal protein S6 kinase alpha-6 (Homo sapiens) (UniProt Q9UK32); details: at 0.1 µM
Chain of Ribosomal protein S6 kinase alpha-6 (Homo sapiens) (Q9UK32 whole entry): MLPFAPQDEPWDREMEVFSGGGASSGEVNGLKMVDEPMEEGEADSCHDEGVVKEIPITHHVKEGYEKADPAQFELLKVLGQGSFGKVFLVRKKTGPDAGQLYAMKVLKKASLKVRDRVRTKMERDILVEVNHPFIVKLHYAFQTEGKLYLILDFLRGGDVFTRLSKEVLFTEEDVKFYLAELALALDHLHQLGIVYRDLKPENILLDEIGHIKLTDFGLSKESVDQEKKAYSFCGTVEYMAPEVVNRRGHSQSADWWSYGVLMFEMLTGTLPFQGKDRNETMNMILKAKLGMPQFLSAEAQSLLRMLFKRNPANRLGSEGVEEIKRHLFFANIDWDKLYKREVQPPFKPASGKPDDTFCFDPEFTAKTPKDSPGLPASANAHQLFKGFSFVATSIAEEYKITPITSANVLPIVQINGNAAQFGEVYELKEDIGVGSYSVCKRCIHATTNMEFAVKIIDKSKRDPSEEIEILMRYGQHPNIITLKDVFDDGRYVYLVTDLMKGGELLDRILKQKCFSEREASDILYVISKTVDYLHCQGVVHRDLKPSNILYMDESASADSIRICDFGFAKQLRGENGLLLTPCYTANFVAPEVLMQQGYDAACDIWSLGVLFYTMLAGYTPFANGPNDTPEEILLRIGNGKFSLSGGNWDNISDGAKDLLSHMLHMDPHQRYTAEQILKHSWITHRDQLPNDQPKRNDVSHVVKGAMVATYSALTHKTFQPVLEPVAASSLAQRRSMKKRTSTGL

[11] = biological target: Ribosomal protein S6 kinase alpha-6 (Homo sapiens) (UniProt Q9UK32); details: at 1 µM
[12] = biological target: T1, Serine/threonine-protein kinase Sgk1 (Homo sapiens) (UniProt O00141); details: at 0.1 µM
T1 sequence (whole entry): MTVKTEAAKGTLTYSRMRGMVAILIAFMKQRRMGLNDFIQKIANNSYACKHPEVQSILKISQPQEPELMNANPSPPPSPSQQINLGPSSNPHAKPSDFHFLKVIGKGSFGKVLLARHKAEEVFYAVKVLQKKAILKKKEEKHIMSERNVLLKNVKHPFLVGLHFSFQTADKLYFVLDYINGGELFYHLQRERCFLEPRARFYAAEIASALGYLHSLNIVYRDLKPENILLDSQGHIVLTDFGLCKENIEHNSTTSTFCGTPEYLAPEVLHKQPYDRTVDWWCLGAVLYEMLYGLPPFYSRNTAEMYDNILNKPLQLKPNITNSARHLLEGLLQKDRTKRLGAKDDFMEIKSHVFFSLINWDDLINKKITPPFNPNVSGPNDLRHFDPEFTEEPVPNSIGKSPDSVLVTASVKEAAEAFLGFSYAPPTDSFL

[13] = biological target: T1, Serine/threonine-protein kinase Sgk1 (Homo sapiens); details: at 1 µM
[14] = biological target: T2, Serine/threonine-protein kinase Sgk2 (Homo sapiens) (UniProt Q9HBY8); details: at 0.1 µM
T2 sequence (whole entry): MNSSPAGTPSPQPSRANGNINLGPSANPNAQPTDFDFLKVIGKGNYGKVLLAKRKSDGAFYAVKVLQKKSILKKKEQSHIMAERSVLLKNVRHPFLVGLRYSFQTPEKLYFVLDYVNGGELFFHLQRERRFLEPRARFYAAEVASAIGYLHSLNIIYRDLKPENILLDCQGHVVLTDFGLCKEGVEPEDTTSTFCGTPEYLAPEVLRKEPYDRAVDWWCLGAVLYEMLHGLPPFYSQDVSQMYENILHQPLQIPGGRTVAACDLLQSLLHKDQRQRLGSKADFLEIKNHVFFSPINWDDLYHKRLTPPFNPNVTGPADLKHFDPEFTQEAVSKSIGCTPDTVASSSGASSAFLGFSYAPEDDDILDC

[15] = biological target: T2, Serine/threonine-protein kinase Sgk2 (Homo sapiens); details: at 1 µM
[16] = biological target: T3, Serine/threonine-protein kinase Sgk3 (Homo sapiens) (UniProt Q96BR1); details: at 0.1 µM
T3 sequence (whole entry): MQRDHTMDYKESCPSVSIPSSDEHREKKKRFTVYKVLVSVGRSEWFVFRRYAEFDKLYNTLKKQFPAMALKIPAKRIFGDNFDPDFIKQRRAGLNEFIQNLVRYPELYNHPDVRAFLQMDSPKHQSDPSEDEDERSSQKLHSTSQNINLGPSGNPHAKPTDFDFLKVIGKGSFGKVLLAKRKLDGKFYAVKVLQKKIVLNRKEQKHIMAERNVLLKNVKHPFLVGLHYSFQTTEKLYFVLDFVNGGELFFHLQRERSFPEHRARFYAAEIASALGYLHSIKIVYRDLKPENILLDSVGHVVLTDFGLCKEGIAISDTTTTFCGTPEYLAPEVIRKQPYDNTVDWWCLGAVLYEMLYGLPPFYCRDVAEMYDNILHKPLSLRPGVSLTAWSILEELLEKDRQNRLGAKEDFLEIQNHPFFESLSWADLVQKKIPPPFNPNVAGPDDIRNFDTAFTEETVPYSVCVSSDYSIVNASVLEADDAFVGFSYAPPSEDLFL

[17] = biological target: T3, Serine/threonine-protein kinase Sgk3 (Homo sapiens); details: at 1 µM
[18] = biological target: 5'-AMP-activated protein kinase catalytic subunit alpha-1 (Homo sapiens) (UniProt Q13131); details: at 0.1 µM
Chain of 5'-AMP-activated protein kinase catalytic subunit alpha-1 (Homo sapiens) (Q13131 whole entry, looked up): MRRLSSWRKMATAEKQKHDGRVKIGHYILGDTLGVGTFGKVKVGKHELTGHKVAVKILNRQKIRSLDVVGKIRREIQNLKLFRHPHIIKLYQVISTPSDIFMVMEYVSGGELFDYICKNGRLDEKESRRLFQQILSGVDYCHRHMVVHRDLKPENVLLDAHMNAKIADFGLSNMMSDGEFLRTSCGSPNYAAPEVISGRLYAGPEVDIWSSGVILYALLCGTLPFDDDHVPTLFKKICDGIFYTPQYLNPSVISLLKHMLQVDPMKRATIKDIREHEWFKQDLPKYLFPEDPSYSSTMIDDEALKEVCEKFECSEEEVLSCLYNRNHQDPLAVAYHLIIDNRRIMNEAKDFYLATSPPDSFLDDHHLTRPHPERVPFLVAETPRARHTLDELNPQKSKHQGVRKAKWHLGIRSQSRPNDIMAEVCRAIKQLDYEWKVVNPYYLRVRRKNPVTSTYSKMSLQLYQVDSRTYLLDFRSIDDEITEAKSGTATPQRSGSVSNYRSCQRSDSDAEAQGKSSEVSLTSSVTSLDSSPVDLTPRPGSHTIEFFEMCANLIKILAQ

[19] = biological target: 5'-AMP-activated protein kinase catalytic subunit alpha-1 (Homo sapiens) (UniProt Q13131); details: at 1 µM
[20] = biological target: 5'-AMP-activated protein kinase catalytic subunit alpha-2 (Homo sapiens) (UniProt P54646); details: at 0.1 µM;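 also: mean inhibition measured on the AMPK complex of alpha2, beta1 and gamma1 subunits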
Chain of 5'-AMP-activated protein kinase catalytic subunit alpha-2 (Homo sapiens) (P54646 whole entry, looked up): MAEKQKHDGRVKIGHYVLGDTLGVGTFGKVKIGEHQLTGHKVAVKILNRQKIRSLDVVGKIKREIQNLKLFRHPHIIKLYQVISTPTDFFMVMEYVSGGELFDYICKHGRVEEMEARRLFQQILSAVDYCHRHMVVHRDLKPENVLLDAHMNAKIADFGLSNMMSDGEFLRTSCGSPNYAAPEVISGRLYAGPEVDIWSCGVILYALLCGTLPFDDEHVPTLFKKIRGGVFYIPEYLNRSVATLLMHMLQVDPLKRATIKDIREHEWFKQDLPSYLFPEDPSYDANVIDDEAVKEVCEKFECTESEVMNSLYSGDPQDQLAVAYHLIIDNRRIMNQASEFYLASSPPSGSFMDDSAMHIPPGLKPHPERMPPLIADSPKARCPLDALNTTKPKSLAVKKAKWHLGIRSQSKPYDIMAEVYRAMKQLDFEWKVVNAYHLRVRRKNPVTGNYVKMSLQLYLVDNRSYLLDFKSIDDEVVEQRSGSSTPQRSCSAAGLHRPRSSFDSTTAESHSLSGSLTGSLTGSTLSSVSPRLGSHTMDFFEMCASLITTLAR

Chain of Rho-associated protein kinase 1 (Homo sapiens) (Q13464 2-1354 limits assumed): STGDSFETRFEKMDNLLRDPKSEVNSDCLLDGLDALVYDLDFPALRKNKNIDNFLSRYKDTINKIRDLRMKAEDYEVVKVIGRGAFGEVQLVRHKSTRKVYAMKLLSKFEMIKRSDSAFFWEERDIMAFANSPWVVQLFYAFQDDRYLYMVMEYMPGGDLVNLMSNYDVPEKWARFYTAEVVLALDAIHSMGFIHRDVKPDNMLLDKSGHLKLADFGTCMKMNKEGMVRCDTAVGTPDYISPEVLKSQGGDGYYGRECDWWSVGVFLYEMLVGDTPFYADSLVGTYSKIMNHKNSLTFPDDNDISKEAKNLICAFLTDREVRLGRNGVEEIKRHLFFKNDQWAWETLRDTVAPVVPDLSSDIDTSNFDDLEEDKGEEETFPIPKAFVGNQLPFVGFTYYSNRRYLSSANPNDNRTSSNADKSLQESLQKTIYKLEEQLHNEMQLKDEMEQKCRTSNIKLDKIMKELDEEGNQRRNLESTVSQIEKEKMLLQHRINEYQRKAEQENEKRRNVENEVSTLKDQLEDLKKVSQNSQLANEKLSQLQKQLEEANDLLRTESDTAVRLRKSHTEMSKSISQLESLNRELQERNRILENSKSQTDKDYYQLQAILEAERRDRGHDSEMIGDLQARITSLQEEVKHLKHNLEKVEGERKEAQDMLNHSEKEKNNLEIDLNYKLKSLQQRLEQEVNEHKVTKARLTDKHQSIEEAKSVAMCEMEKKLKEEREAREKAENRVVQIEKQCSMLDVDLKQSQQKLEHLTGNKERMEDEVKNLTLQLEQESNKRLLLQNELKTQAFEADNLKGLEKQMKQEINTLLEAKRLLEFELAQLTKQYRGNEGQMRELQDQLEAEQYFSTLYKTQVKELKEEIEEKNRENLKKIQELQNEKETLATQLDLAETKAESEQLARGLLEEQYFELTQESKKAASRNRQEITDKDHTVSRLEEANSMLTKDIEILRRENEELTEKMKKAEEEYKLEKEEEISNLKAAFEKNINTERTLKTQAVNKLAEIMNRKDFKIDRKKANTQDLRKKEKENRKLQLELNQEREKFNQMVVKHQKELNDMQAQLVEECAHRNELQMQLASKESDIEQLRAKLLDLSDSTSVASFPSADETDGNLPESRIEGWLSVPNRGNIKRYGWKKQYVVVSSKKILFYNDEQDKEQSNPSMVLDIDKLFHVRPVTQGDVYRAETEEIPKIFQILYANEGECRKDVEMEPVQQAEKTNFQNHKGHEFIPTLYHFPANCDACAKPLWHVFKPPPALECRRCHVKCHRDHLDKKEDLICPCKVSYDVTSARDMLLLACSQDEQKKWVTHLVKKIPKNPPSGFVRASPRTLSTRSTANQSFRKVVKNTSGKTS

CCn1c(-c2nonc2N)nc2c(C#CC(C)(C)O)nc(CN3CCCC3)cc21
inhibition [1]: 0.94%
inhibition [2]: 0.14%
inhibition [3]: 1.51%
inhibition [4]: 2.05%
inhibition [5]: 1.13%
inhibition [6]: 1.08%
inhibition [7]: 2.37%
inhibition [8]: -0.08%
inhibition [9]: 0.59%
inhibition [10]: 0.28%
inhibition [11]: 0.64%
inhibition [12]: -0.45%
inhibition [13]: 0.58%
inhibition [14]: 0.87%
inhibition [15]: -0.61%
inhibition [16]: 0.78%
inhibition [17]: 0.63%
inhibition [18]: 2.98%
inhibition [19]: 3.34%
inhibition [20]: 2.04%

Cn1cc(C=C2C(=O)Nc3cccnc32)c2ccccc21
inhibition [1]: 5.28%
inhibition [2]: 2.47%
inhibition [3]: 8.3%
inhibition [4]: 0.08%
inhibition [5]: 5.16%
inhibition [8]: 1.73%
inhibition [9]: 7.9%
inhibition [10]: 2.64%
inhibition [11]: 10.2%
inhibition [12]: 1.6%
inhibition [13]: 5.51%
inhibition [14]: -2.41%
inhibition [15]: 1.75%
inhibition [16]: 1.35%
inhibition [17]: 0.63%
inhibition [18]: 5.84%
inhibition [19]: 14.8%
inhibition [20]: 4.46%

NS(=O)(=O)c1cccc(-c2ccc3c(NC(=O)C4CC4)n[nH]c3c2)c1
inhibition [1]: 1.53%
inhibition [2]: 0.53%
inhibition [3]: 2.48%
inhibition [4]: 0.46%
inhibition [5]: 3.07%
inhibition [6]: 0.8%
inhibition [7]: 2.45%
inhibition [8]: -0.89%
inhibition [9]: 0.27%
inhibition [10]: -0.55%
inhibition [11]: 0.54%
inhibition [12]: 1.71%
inhibition [13]: 2.69%
inhibition [14]: 3.21%
inhibition [15]: -4.4%
inhibition [16]: 0.09%
inhibition [17]: 0.67%
inhibition [18]: -0.48%
inhibition [19]: 0.34%
inhibition [20]: 3.53%

CCCN1CCC(Oc2cc(Nc3nc(Nc4cccc(F)c4C(N)=O)c4cc[nH]c4n3)c(OC)cc2Cl)CC1
inhibition [1]: 8.85%
inhibition [2]: 1.22%
inhibition [3]: 7.48%
inhibition [4]: 0.01%
inhibition [5]: 7.33%
inhibition [6]: 0.89%
inhibition [7]: 3.26%
inhibition [8]: -0.12%
inhibition [9]: 0.95%
inhibition [10]: 1.35%
inhibition [11]: 4.14%
inhibition [12]: 0.54%
inhibition [13]: 0.96%
inhibition [14]: 0.41%
inhibition [15]: 1.93%
inhibition [16]: -0.88%
inhibition [17]: -2.21%
inhibition [18]: 3.28%
inhibition [19]: 8.12%
inhibition [20]: 1.83%

COc1cc2ncn(-c3cc(OCc4ccccc4C(F)(F)F)c(C(N)=O)s3)c2cc1OC
inhibition [1]: 4.31%
inhibition [2]: 3.56%
inhibition [3]: 8.03%
inhibition [4]: 0.65%
inhibition [5]: 9.54%
inhibition [6]: -0.02%
inhibition [7]: 11.1%
inhibition [8]: 2.5%
inhibition [9]: 8.42%
inhibition [10]: 3.37%
inhibition [11]: 23.6%
inhibition [12]: 3.02%
inhibition [13]: 1.49%
inhibition [14]: 6.11%
inhibition [15]: 0.81%
inhibition [16]: 3.87%
inhibition [17]: 1.64%
inhibition [18]: 5.52%
inhibition [19]: 19.1%
inhibition [20]: 2.61%

CCn1c(-c2nonc2N)nc2c(N3CCCC3)nccc21
inhibition [1]: 22.2%
inhibition [2]: 3.86%
inhibition [3]: 30.6%
inhibition [4]: 0.29%
inhibition [5]: 7.82%
inhibition [6]: 0.44%
inhibition [7]: 4.5%
inhibition [8]: -0.11%
inhibition [9]: 7.05%
inhibition [10]: -0.21%
inhibition [11]: -0.13%
inhibition [12]: 0.28%
inhibition [13]: -1.03%
inhibition [14]: -2.98%
inhibition [15]: 2.83%
inhibition [16]: -0.79%
inhibition [17]: -0.02%
inhibition [18]: -0.36%
inhibition [19]: 0.11%
inhibition [20]: -8%

CCn1c(-c2nonc2N)nc2cnc(Oc3cccc(NC(=O)c4ccc(OCCN5CCOCC5)cc4)c3)cc21
inhibition [2]: 90%
inhibition [3]: 90.5%
inhibition [4]: 26.1%
inhibition [5]: 70.6%
inhibition [6]: 12.2%
inhibition [7]: 54.6%
inhibition [8]: 15.6%
inhibition [9]: 61%
inhibition [10]: 2.18%
inhibition [11]: 13.8%
inhibition [12]: 7.56%
inhibition [13]: 34.7%
inhibition [14]: 15.7%
inhibition [15]: 58.5%
inhibition [16]: 36.3%
inhibition [17]: 74.3%
inhibition [18]: 2.28%
inhibition [19]: 2.06%
inhibition [20]: 2.76%
